# Screening data from PubChem BioAssay.
# FBW7 activator: FBW7 E3 ligase activators, primary screen, biochemical, AlphaScreen, human. AlphaScreen FBW7–phospho-cyclin E peptide binding, activator screen. F-box/WD repeat-containing protein 7 (Homo sapiens), Q969H0. AID 1259310, 2017. hit rate 0.13% among 650,000. normalized activity (activation), % at 26.1 µM; in the data active = normalized activity above about 1.9%;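 also: purified mutant Fbw7 with reduced substrate affinity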
# MITF primary: MITF inhibitors, primary screen, biochemical, AlphaScreen, human. AlphaScreen MITF homodimerization, bead proximity signal. inhibition, % at 2.6 µM. hit rate 0.91% among 650,000; in the data active = inhibition above about 50%;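 also: 0% = vehicle wells with protein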
# Target sequence (O75030 whole entry, looked up): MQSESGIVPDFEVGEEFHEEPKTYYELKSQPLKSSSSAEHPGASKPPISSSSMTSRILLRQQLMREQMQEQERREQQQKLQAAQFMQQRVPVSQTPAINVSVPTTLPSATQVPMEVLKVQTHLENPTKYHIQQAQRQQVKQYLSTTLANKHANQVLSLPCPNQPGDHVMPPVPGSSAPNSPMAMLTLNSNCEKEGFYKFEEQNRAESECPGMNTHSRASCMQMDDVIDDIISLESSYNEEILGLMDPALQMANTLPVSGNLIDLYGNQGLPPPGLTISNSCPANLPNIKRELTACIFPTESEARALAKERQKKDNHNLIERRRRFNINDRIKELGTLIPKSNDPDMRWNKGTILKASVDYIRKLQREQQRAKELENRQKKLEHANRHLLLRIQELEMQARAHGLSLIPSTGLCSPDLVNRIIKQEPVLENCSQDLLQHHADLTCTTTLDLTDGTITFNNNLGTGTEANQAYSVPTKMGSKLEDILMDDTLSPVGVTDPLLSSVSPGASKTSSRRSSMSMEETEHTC
# GPR151 ag: activators of human GPR151, primary screen, cell-based, PathHunter beta-arrestin, luminescence | G-protein coupled receptor 151 (Homo sapiens), Q8TDV0 | PathHunter beta-arrestin GPR151 cells | activation, % at 11.2 µM | hit rate 1% among 650,000 | AID 1508602, 2020; in the data active = activation above about 4.9%;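 also: 0% = median of compound wells and 100% = cells with positive control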
# TEAD-YAP inh: TEAD-YAP interaction inhibition, primary screen, TEAD-YAP interaction inhibitor project, luminescence, HEK-TIYL cells; inhibition, % at 9.12 µM; hit rate 1.4% among 640,000; AID 1259422, 2018; TEAD-Gal4/YAP UAS-luciferase luminescence; in the data active = inhibition above about 32%;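 also: 0% = median of test compound wells and 100% = reference inhibitor wells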
# Numbers without * were called inactive; ! = not confirmed by another sample. In the library only some 3.5% were active in any assay of this set; here they are far more common.
SMILES,FBW7 activator,MITF primary,GPR151 ag,TEAD-YAP inh
CCN(CC)S(=O)(=O)c1cccc(C(=O)Oc2cccc(NC(=O)c3ccc(OC)cc3)c2)c1,0,-4,-2,66*
O=C(COc1ccccc1[N+](=O)[O-])Nc1ccccn1,0,3,-9,36*
O=C(O)c1cc([N+](=O)[O-])ccc1C(=O)Nc1cccc(O)c1,0,4,-1,12
CNC(=O)c1ccccc1Nc1cc(Nc2cccc(C)n2)ncc1C(F)(F)F,0,2,0,82*
Cc1ccc(CN2CC(C(=O)Nc3ncc(C)s3)CC2=O)cc1 (stereo unspecified),0,-7,-1,44*
COc1cc(/C=C2\C(=O)N(c3ccc(S(N)(=O)=O)cc3)N=C2C)ccc1OCc1ccc(Cl)cc1,0,2,0,-63
O=C(CC(O)(C(F)(F)F)C(F)(F)F)Nc1ccccc1Br,1,10,0,-8
CCSc1nc2c(c(=O)n1-c1ccc(OC)cc1)C1(CCCC1)Cc1ccccc1-2,0,4,1,-5
COC(=O)c1c(-c2ccc(C)c(C)c2)csc1NC(=O)CCCC(=O)O,0,-8,0,33*
CNC(=O)c1ccccc1Nc1cc(Nc2ccc3[nH]cc(C(=O)C(=O)N(C)C)c3c2)ncc1C(F)(F)F,0,19,-1,51*
O=C(Nc1ccc(Cl)c(-c2nc3ccccc3o2)c1)c1cccnc1,0,15,1,-3
Cc1ccc(CN[C@H]2C[C@H]3C(=O)N[C@@H](Cc4c[nH]c5ccccc45)C(=O)N3C2)cc1F,0,-10,0,-10
CS(=O)(=O)c1cccc(-c2ccnc(Nc3ccc(-n4cnc(N5CCC(O)CC5)n4)cc3)n2)c1,0,4,-1,42*
Cc1ccc(S(=O)(=O)Nc2ccccc2C(=O)Nc2nc3c(Cl)cccc3s2)cc1,0,-9,0,33*
CC1=C(C)/C(=N\S(=O)(=O)c2ccc(C)cc2)C=C(N(C)C)C1=O,0,84*,0,4
Cc1ccc(NC(=O)c2cnn3c(C(F)(F)F)cc(-c4ccco4)nc23)cc1,0,4,0,-5
O=C(NCc1ccc2c(c1)OCO2)c1cc(COc2ccc3ncccc3c2)on1,0,4,1,35*
Cc1[nH]c2ccccc2c1CCNC(=O)/C(=C/c1ccccc1)NC(=O)c1ccccc1Cl,0,-6,0,20
COc1ccc2nc(Cl)c(C3CC(c4ccc(Cl)cc4)=NN3C(=O)CCCC(=O)O)cc2c1 (stereo unspecified),0,7,0,-3
CCOc1ccc(-n2cc(-c3ccccc3)c3c(NCCCN4CCOCC4)ncnc32)cc1,0,3,-1,-3
Cc1ccc2[nH]c(=O)c(CN(CC3CCCO3)S(=O)(=O)c3ccccc3)cc2c1 (stereo unspecified),0,-13,0,-4
CCN(CC)CCN(C)Cc1ccccc1Cl,0,46,0,6
CCNC(=O)C1Cc2ccccc2N1C(=O)NCCc1ccc(OC)cc1 (stereo unspecified),0,-3,0,7
C=CCOC(=O)C1=C(C)NC(=S)NC1c1ccc(C(=O)OC)cc1 (stereo unspecified),0,1,-1,36*
Cc1ccc2[nH]c3c(c2c1)CCCC3NC(N)=O (stereo unspecified),0,5,0,-2
SMILES,FBW7 activator,MITF primary,GPR151 ag,TEAD-YAP inh
COc1cccc2c(SCC(=O)Nc3ccc4c(c3)OCCO4)nccc12,0,9,-1,51*
COc1ccc(C2SCCN2S(=O)(=O)c2ccc(NC(C)=O)cc2)cc1OC (stereo unspecified),1.9*,14,-1,2
COC(=O)c1ccc(N2CCCC2)c(NS(=O)(=O)c2ccc(C)cc2)c1,1,6,-1,41*
C=CCSC(=C(C#N)C#N)c1cc2c([nH]1)CCCC2,0,10,-1,51*
C(=Nc1ccc2c(c1)OCCO2)c1ccc(OC2CSC2)cc1,1,11,1,45*
COc1cc(/C=C2\C(=O)NC(=O)N(c3ccc(Cl)c(Cl)c3)C2=O)ccc1O,0,19,-1,4
O=C(O)c1ccc(NC(=O)C2CC(=O)N(CCc3ccccc3)C(=Nc3cc(Cl)cc(Cl)c3)S2)cc1 (stereo unspecified),1,26,-2,-4
COc1ccc(-c2nc(NC3CCN(Cc4ccccc4)CC3)c3ncn(C(C)C)c3n2)cn1,0,0,-1,19
Cc1cc(C)c(NC(=O)Cn2cnc3ccccc32)c(C)c1,0,2,3,42*
COc1ccc(Cc2nnc(NCc3ccco3)[nH]c2=O)cc1,0,7,1,58*
CC(=O)c1ccc(/C=C/C(=O)Nc2ccccc2)o1,0,10,-1,-55
Oc1ccc(Br)cc1CN1CCN(Cc2cccnc2)CC1,0,67*,-1,5
O=C(/C=C/c1ccccc1[N+](=O)[O-])N1CCc2ccccc21,0,-2,-1,44*
Cc1ncc(CO)c(/C=N\Nc2ccc3ccccc3n2)c1O,0,32,0,-3
O=C(COc1ccc(Cl)cc1Cl)Nc1cccc(C(=O)O)c1,0,-14,-7,97*
COc1cc(C(=O)/C=C/Nc2ccc(O)cc2C)cc(OC)c1OC,0,3,0,24
COc1ccc(OC)c(CN2CCC(O)CC2)c1,0,37,-1,-4
Nc1nc2c(nc(N3CCOCC3)n2C2OC(CO)C(O)C2O)c(=O)[nH]1 (stereo unspecified),2.3*,10,-1,4
Cc1cc(C)n(-c2ncc(-c3ccc([N+](=O)[O-])cc3)cn2)n1,0,-4,-1,59*
COC(=O)C1=C(C)N(c2ccc(Cl)cc2)C(=O)/C1=C\c1ccco1,0,9,3,6
CCCNc1ccc2ncc(-c3ccc(N4CCOCC4)cc3)n2n1,0,8,0,10
CCOc1cc(S(=O)(=O)NCc2ccncc2)ccc1Cl,0,8,1,52*
CCn1c2ccccc2c2cc(CN3CCN(S(=O)(=O)c4ccc(F)cc4)CC3)ccc21,0,27,0,7
O=C(Cc1c[nH]c2ccccc12)Nc1nnc(C2CC2)s1,0,-1,-1,34*
COc1cc(C(=O)O)c(-n2c(C)ccc2C)cc1OC,-1,72*,-1,0
